Compound activity: PubChem BioAssay, several laboratories
GalR3 antagonist: antagonists of human GalR3; O60755; HEK293 GalR3-CNG cAMP membrane potential fluorescence; galR3 body fused to GalR1 C-terminus; inhibition, % at 3 µM; hit rate 0.44% among 360,000; AID 651719;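 active = inhibition above the screen-wide average plus 3 SD, cut at about 13% in these data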;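 note: forskolin and galanin both at EC90 stimulate the cells; cAMP rise reported by CNG channel membrane potential dye signal; 0% = forskolin plus galanin with DMSO and 100% = forskolin alone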
Target sequence (O60755 1-299 limits assumed): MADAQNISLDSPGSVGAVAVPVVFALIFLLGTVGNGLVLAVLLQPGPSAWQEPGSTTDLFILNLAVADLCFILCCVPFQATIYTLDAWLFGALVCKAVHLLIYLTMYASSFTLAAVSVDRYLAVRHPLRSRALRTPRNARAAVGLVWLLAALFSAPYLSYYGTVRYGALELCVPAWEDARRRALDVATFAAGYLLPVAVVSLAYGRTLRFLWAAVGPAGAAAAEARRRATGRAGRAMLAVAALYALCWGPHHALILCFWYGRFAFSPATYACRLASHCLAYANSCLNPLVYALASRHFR
Env fusion inh: HIV envelope-mediated fusion inhibition; HeLa-JRFL Env/CEM21 cell fusion, luciferase; inhibition, % at 12.3 µM; hit rate 1.1% among 360,000;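 active = mean replicate inhibition score of at least 50 and every replicate individually at or above 50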;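 note: 0% = plate neutral controls and 100% = maraviroc near 300 nM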
Gli-Sufu block: blocks Gli-Sufu signaling in a luciferase reporter; hit rate 0.74% among 340,000; Sufu-KO-LIGHT fibroblasts, Gli luciferase reporter luminescence; inhibition, % at 5 µM;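 active = inhibition above about 55%, limit read from the data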;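 note: 0% = DMSO-treated cells and 100% = wells with medium but no cells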
aDG glyco up: alpha-DG glycosylation activation. Pro5-aDG cells, alpha-DG glycosylation AlphaScreen (IIH6); 0% Pro5, 100% B10-LARGE cell signal. activation, % at 10 µM. hit rate 0.22% among 360,000;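 active = activation of at least 8% versus controls, or a plate z-score of at least 8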;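 note: Pro5 are CHO cells carrying HIG-tagged alpha-DG that lacks glycosylation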
COUP-TFII inh: blocks human COUP-TFII nuclear receptor. HEK293T NGFI-A luciferase reporter, luminescence. AID 686940. hit rate 0.7% among 370,000. inhibition, % at 8.6 µM. P24468;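 active = inhibition above a per-plate cutoff, mean inhibition of test wells between control levels plus 3 SD, cut at about 38% in these data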;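 note: cells cotransfected with COUP-TFII expression vector driving the NGFI-A reporter; 0% = median of COUP-TF2 test wells and 100% = reporter-only cells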
Gli antag conf: Gli-SUFU antagonism confirmation, single concentration | shares compounds with Gli-Sufu block | Sufu-KO-LIGHT cells, Gli luciferase reporter, luminescence | inhibition, % at 5 µM | hit rate 40% among 2,500;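 active = mean inhibition at 5 µM reaching about 45%, limit read from the data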;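 note: plate controls were DMSO-treated cells for no effect and wells lacking cells for full effect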
Gli cytotox: counter-screen for Gli-SUFU antagonists: cytotoxicity; shares compounds with Gli-Sufu block; Sufu-KO-LIGHT cells cytotoxicity, ATP luminescence; cytotoxicity, % at 5 µM; hit rate 32% among 2,500; AID 651994;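 active = mean cytotoxicity at 5 µM above about 25%, limit read from the data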;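 note: cells exposed to compound overnight for roughly 16 to 18 hours; plate controls were DMSO wells with cells for no effect and medium without cells for full effect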
Wnt3a counter: Wnt3a reporter inhibition counter-screen; hit rate 20% among 2,500; AID 651995; inhibition, % at 6.25 µM; shares compounds with Gli-Sufu block; Wnt-LIGHT cells, Wnt3a-driven luciferase reporter, luminescence;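 active = mean inhibition above about 25%, limit read from the data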
Numbers without * were called inactive; [ ] = dose if it differs, or a comment. Most compounds without a hit are left out; they make up all but 2.1% or so of the library.

Screening C[C@H](CO)N1C[C@H](C)[C@@H](CN(C)Cc2ccc(Cl)c(Cl)c2)OCCCC[C@H](C)Oc2ccc(NC(=O)Nc3ccc4c(c3)OCO4)cc2C1=O returned Env fusion inh 27.8[16.7 µM].
For COc1ccc(CCNC(=O)CCNC(=O)c2ccco2)cc1 the results were GalR3 antagonist 4.0, Env fusion inh -9.3, Gli-Sufu block 71.7*, aDG glyco up -0.1, COUP-TFII inh 3.2, Gli antag conf 14.3, Gli cytotox 28.1* and Wnt3a counter -3.1.
For O=C(NCCCn1ccnc1)/C(=C\c1cccnc1)NC(=O)c1cccc(Br)c1 the results were GalR3 antagonist 2.3, Env fusion inh 4.5, Gli-Sufu block 97.6*, aDG glyco up -0.3, COUP-TFII inh -10.3, Gli antag conf 36.8, Gli cytotox 12.7 and Wnt3a counter 13.2.
For CC1CCC(C(C)C)C(OCC(O)CN2CCOCC2)C1 (configuration not stated) the results were GalR3 antagonist -7.5, Gli-Sufu block 54.0, aDG glyco up -0.2, COUP-TFII inh -12.5, Gli antag conf 11.0, Gli cytotox 4.2 and Wnt3a counter -18.3.
COC(=O)c1ccc(=O)n(-c2ccc(OC)cc2)c1 was read as GalR3 antagonist -0.1, Gli-Sufu block 76.3*, aDG glyco up 0.1, COUP-TFII inh -8.8, Gli antag conf 20.4, Gli cytotox 1.8 and Wnt3a counter -1.1.
Screening C[C@H](CO)N1C[C@H](C)[C@H](CN(C)Cc2ccncc2)Oc2c(NS(C)(=O)=O)cccc2C1=O returned Env fusion inh -7.9[16.7 µM].
CC(=O)c1cnc(Nc2ccccc2)s1 was read as GalR3 antagonist -3.1, Gli-Sufu block 56.9*, aDG glyco up 0.4, COUP-TFII inh -20.9, Gli antag conf 10.5, Gli cytotox 7.7 and Wnt3a counter -92.1.
For Cc1ccc(-c2noc(CCCC(=O)NCC3CCCO3)n2)cc1 (configuration not stated) the results were GalR3 antagonist -6.6, Env fusion inh 8.7, Gli-Sufu block 55.8*, aDG glyco up 0.0, COUP-TFII inh 18.2, Gli antag conf 39.1, Gli cytotox 7.9 and Wnt3a counter 4.6.
`CCCCC(=O)NC(c1ccc(Cl)cc1Cl)c1ccc2cccnc2c1O` (configuration not stated) gave GalR3 antagonist -9.4, Env fusion inh -65.9, Gli-Sufu block 86.3*, aDG glyco up 0.4, COUP-TFII inh 12.4, Gli antag conf 83.3*, Gli cytotox 34.0* and Wnt3a counter 82.1*.
Screening C[C@H](NC(=O)C[C@@H]1C[C@@H]2c3cc(NS(C)(=O)=O)ccc3O[C@@H]2[C@H](CO)O1)c1ccccc1 returned Env fusion inh 3.8[16.7 µM].
NC[C@H](Cc1ccccc1)NCCCCC1CCCCC1 was read as GalR3 antagonist -2.3, Env fusion inh -0.2, Gli-Sufu block -5.5, aDG glyco up -0.2 and COUP-TFII inh 12.3.
For Cc1cc(C)cc(OCC(=O)NCC2CCCO2)c1 (configuration not stated) the results were GalR3 antagonist -6.2, Gli-Sufu block 71.2*, aDG glyco up 0.4, COUP-TFII inh 16.4, Gli antag conf 38.8, Gli cytotox 16.0 and Wnt3a counter 37.7*.
Screening Cc1noc(C)c1NC(=O)Nc1ccc2c(c1)C(=O)N([C@@H](C)CO)C[C@H](C)[C@H](CN(C)C)OCCCC[C@H](C)O2 returned Env fusion inh 14.5[16.7 µM].
`Cc1cccc(N(Cc2ccccc2)C(=O)CCl)c1` gave GalR3 antagonist 2.5, Env fusion inh 25.1, Gli-Sufu block 76.9*, aDG glyco up -0.8, COUP-TFII inh 9.5, Gli antag conf 29.1, Gli cytotox 27.5* and Wnt3a counter -8.6.
O=C(C[C@@H]1C=C[C@@H](NC(=O)Nc2cccc(F)c2)[C@H](CO)O1)NCC1CC1 was read as Env fusion inh 23.4[16.7 µM].
`O=C(NC1CCCC1)N[C@H]1CC[C@H](CC(=O)N2CCOCC2)O[C@@H]1CO` gave Env fusion inh 4.1[16.7 µM].
CC(C)CC#Cc1cnc2c(c1)C(=O)N([C@H](C)CO)C[C@@H](C)[C@H](CN(C)Cc1ccccn1)O2 was read as Env fusion inh 7.8[16.7 µM].
CC(C)NC(=O)N(C)C[C@H]1Oc2ccc(NC(=O)NC3CCCCC3)cc2CC(=O)N([C@@H](C)CO)C[C@H]1C was read as Env fusion inh -7.4[16.7 µM].
Screening CO[C@H]1CN(C)C(=O)c2ccc(NC(=O)C3CCCC3)cc2OC[C@@H](C)N(C(=O)CC2CC2)C[C@H]1C returned Env fusion inh -13.0[16.7 µM].
For CC(C)CC#Cc1ccc2c(c1)O[C@H](CN(C)Cc1ccccn1)[C@H](C)CN([C@@H](C)CO)S2(=O)=O the results were Env fusion inh -15.4[16.7 µM].
COc1ccc(NS(=O)(=O)c2ccc(N/N=C(\C)c3ccncc3)c([N+](=O)[O-])c2)cc1 was read as GalR3 antagonist -2.0, Env fusion inh 19.4, Gli-Sufu block 66.0*, aDG glyco up 2.1, COUP-TFII inh 13.5, Gli antag conf 65.8*, Gli cytotox 24.9 and Wnt3a counter 34.5*.
C[C@@H]1CN([C@H](C)CO)S(=O)(=O)c2ccc(C#CC3CC3)cc2O[C@@H]1CN(C)Cc1cncnc1 was read as Env fusion inh 24.7[16.7 µM].
Screening CN(C)C(=O)C[C@H]1C=C[C@H](NC(=O)Nc2cccc(F)c2)[C@@H](CO)O1 returned Env fusion inh -11.2[16.7 µM].
For COc1ccc(C(=O)OCCN2CCN(C3CN(Cc4cn(Cc5ccccc5Cl)nn4)S(=O)(=O)C3)CC2)cc1OC (configuration not stated) the results were COUP-TFII inh 35.4.
For COc1ccc(C(=O)NCCN(C)C)c2nc3ccccc3cc12 the results were GalR3 antagonist -4.1, Env fusion inh -200.5, Gli-Sufu block 63.5*, aDG glyco up 0.8, COUP-TFII inh -84.5, Gli antag conf 70.4*, Gli cytotox 38.5* and Wnt3a counter -281.5.
Screening CCC(C)Nc1nc2c(c(=O)n(C)c(=O)n2C)n1Cc1ccc(Cl)cc1 (configuration not stated) returned GalR3 antagonist 1.4, Env fusion inh 2.6, aDG glyco up 0.1 and COUP-TFII inh 2.9.
